Test results reported in PubChem BioAssay AID624330 (Southern Research Specialized Biocontainment Screening …, 2012).
Hit rate of the full screen: of about 340,000 compounds, about 2,100 (0.62%) were called active.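 How the source made its calls: active means first-screen hits whose inhibition reached a set limit at any dose in the follow-up dose series; inconclusive means inhibition above the set first-screen limit but never retested; inactive means the rest.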 Not all results are given here. Entries with a potency or affinity are not part of this list.

Each compound was assayed against Rac GTPase-activating protein 1 (Homo sapiens) (UniProt Q9H0H5) (assay: MgcRacGAP GTPase-activating activity inhibitors, confirmation, biochemical, ADP Hunter fluorescence, primary and confirmatory (AID 624330;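 further: fluorescence reports GDP produced by GAP-driven GTP hydrolysis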)). Conditions: MgcRacGAP-stimulated Rac1 GTP hydrolysis, at 30 µM, hits give high values, GST-tagged Rac1 F28L mutant substrate.
Chain of Rac GTPase-activating protein 1 (Homo sapiens) (Q9H0H5 whole entry, looked up): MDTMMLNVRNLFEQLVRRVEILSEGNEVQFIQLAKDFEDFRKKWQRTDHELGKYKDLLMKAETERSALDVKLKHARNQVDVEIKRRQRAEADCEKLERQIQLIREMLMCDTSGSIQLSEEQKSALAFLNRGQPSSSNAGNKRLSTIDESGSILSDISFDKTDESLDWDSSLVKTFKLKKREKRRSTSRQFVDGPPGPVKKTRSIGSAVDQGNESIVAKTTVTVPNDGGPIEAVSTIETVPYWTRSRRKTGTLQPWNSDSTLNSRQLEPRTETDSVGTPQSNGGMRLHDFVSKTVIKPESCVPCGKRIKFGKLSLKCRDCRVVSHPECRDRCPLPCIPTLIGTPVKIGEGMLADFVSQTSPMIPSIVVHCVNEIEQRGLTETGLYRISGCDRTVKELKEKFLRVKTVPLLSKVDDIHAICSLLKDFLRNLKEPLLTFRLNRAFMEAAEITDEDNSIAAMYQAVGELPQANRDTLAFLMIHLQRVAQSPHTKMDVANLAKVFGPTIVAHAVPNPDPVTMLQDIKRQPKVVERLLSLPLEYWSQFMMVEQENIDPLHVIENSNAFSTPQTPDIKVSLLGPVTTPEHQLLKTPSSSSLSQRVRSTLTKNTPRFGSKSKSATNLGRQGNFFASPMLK

inhibition, inactive:
CCOC(=O)CN1C(=O)S/C(=C/c2ccc(C)o2)C1=O 13.6%
O=C(CN(CC1CCCO1)C(=O)CCC(=O)Nc1nccs1)NCC1CCCO1 (stereo unspecified) -9.34%
O=C1CCc2cc(S(=O)(=O)Nc3cccc(F)c3)cc3c2N1CC3 4.84%
O=C(NCC(c1cccs1)N1CCOCC1)c1cc(S(=O)(=O)N2CCOCC2)c(Cl)cc1Cl (stereo unspecified) 2.31%
Cc1occc1-c1nnc(SCCCC(=O)c2ccc(F)cc2)n1C 14.1%
NNC(=S)NCCc1ccccc1 6.19%
CC(C(=O)N1CCc2ccccc21)N1CCN(c2ccccn2)CC1 (stereo unspecified) 6.14%
CC(C(=O)Nc1ccccc1)N1CCN(c2ccccn2)CC1 (stereo unspecified) 7.75%
O=C(CNC(=O)Cc1ccccc1)NCc1cccc(C(F)(F)F)c1 1.1%
CCN(Cc1ccncc1)C(=O)c1cccs1 -1.7%
O=C(CC1CCCC1)N1CCCC(Nc2cccc(F)c2)C1 (stereo unspecified) 7.36%
CC1CC(C)CN(C(=O)Cn2c(=O)n(CCCC(=O)NCc3ccco3)c(=O)c3sccc32)C1 (stereo unspecified) 9.26%
CCOc1cc2c(cc1OCC)C(c1ccccc1)N(c1ccccc1)C(=O)C2 (stereo unspecified) 1.91%
CCn1c(/C=C/c2ccccc2)nc2ccccc2c1=O 10.4%
CCN(CC)C(=O)CSc1nc2ccccc2c(=O)n1-c1ccccc1OC -9.96%
O=c1c2ccccc2nc(N/N=C/c2ccc(O)cc2)n1O 18.1%
CCn1c(/C=C/c2ccc(F)cc2)nc2ccccc2c1=O 8.84%
COc1ccccc1-n1c(SCC(=O)N2CCOCC2)nc2ccccc2c1=O -0.91%
O=c1c2ccccc2nc(/C=C/c2ccc(O)cc2)n1CCc1ccccc1 4.64%
C=CCn1c(C)nc2ccccc2c1=O 2.89%
Cn1c(/C=C/c2ccccc2)nc2ccccc2c1=O 5.36%
O=C(CSc1nncn1-c1ccccc1)Nc1ccccc1F 3.06%
COc1ccccc1/C=C/C(=O)OCC(=O)N1CCN(S(=O)(=O)c2ccc(C)cc2C)CC1 6.05%
CC(OC(=O)c1ccc(Cl)nc1)C(=O)Nc1ccc(S(=O)(=O)N2CCCC2)cc1 (stereo unspecified) 4.67%
C[C@@]12C(=O)N(CC3CC3)CC(=O)N1[C@H](C1CC1)[C@@H]1C(=O)N(c3ccccc3)C(=O)[C@@H]12 7.67%
Cc1cc(C)n2c(SCC(=O)NCc3ccc4c(c3)OCO4)nnc2n1 11.5%
CSCCC(NC(=O)c1ccccc1Br)C(=O)N1CCN(C/C=C/c2ccccc2)CC1 (stereo unspecified) 9.7%
COc1ccc(Cl)cc1NS(=O)(=O)N1CCOCC1 6.51%
COc1cc(OC)c(OC)cc1/C=N/NC(=O)CC1C(=O)NN=C1C (stereo unspecified) 4.43%
CC1C(=O)NN=C1C(=O)N/N=C\C(Br)=C\c1ccccc1 (stereo unspecified) 20.2%
COc1ccc(/C=N\NC(=O)C2=NNC(=O)C2C)cc1 (stereo unspecified) 13.9%
CC1C(=O)NN=C1C(=O)N/N=C/c1ccco1 (stereo unspecified) 14.2%
CC1C(=O)NN=C1C(=O)N/N=C/c1cccs1 (stereo unspecified) 17.2%
COc1ccc(OC)c(/C=N/NC(=O)CC2C(=O)NN=C2C)c1 (stereo unspecified) 3.85%
CCOC(=O)C1C(=O)NC(C(=O)OCC)(C(=O)OCC)C1C(C)CC (stereo unspecified) 6.57%
CC1CCCC(NC(=O)COC(=O)/C=C/c2ccco2)C1C (stereo unspecified) 2.8%
CNCCCOc1cccc(OC(C)C)c1 16.9%
CCc1ccccc1N(C(=O)c1ccco1)C(C(=O)NC1CCCC1)c1cccnc1 (stereo unspecified) 4.45%
CN(CC(=O)NCC1CCCO1)S(=O)(=O)c1ccc(Br)cc1 (stereo unspecified) 7.12%
C/C(N)=C(/C#N)C(=O)COC(=O)C1CCN(S(=O)(=O)c2cccs2)CC1 -1.72%
CC(=O)Nc1ccc(C(=O)N2CCc3cc4c(cc3C2C)OCCCO4)cc1 (stereo unspecified) 1.24%
COC(=O)C[C@H]1C[C@@H]2c3cc(NC(=O)Nc4ccc(F)cc4)ccc3O[C@@H]2[C@@H](CO)O1 7.07%
O=c1[nH]n(-c2ccccc2)c(=O)c2ccccc12 -1.66%
O=c1ccc(=O)n(-c2ccccc2)[nH]1 2.41%
O=C(O)CSCC(=O)Nc1ccc(C(=O)O)cc1 7.72%
COc1cc(CNCCO)ccc1OCCc1ccccc1 5.16%
O=C(O)c1ccccc1Nc1ccccc1C(=O)O 2%
COc1cccc(Nc2ccccc2C(=O)O)c1 7.48%
CC(Oc1ccccc1)C(=O)Nc1cccc(F)c1 (stereo unspecified) 3.1%
Cc1cc(N)cc(C)c1-c1c(Br)cc(N)cc1Br 10.2%
Cc1cc(C)cc(N)c1 6.83%
O=C(CCC(=O)OCc1cccc([N+](=O)[O-])c1)Nc1ccccc1Cl 2.82%
COc1ccc(C(=O)NCCc2nnc3ccc(SCC(=O)NCc4ccc(F)cc4)nn23)cc1 -0.6%
Cc1onc(-c2ccccc2Cl)c1C(=O)NNC(=O)c1nn(C)cc1Cl 1.82%
O=C(c1cc(COc2ccc(F)c(F)c2)on1)N1CCN(C/C=C/c2ccccc2)CC1 -6.39%
Nc1nc(N)c2cc(Sc3ccc(Cl)cc3)ccc2n1 11.7%
Nc1nc(N)c2cc(Sc3cccc(C(F)(F)F)c3)ccc2n1 5.58%
Cc1nc(Cc2nnc(SCC(=O)N3CCN(c4ccc(F)cc4)CC3)o2)cs1 0.95%
Cc1nc(Cc2nnc(SCC(=O)N3CCN(c4ccccc4)CC3)o2)cs1 5.08%
CC(=O)Nc1nc(=S)ss1 12.7%
CC(C)(C)C(=O)Nc1nc(=S)ss1 11.6%
